The whole screen tested about 68,000 compounds, of which about 2,700 (4%) showed an effect of 50% or more. The sample as a whole holds a higher share of strong results than the screen did.
system: Plasmodium berghei; assay: Screen against P. berghei liver stage (PbLuc), transformed with Luciferase, at 2uM; type: functional, HepG2; conditions: tested at 2 uM

SMILES | INHIBITION [%]
CCNC(=O)NC(=O)CN1CCOC(c2ccc(Br)cc2)C1 (stereo unspecified) | 59.94
Cc1sc2nc(CCN)nc(N3CCN(S(C)(=O)=O)CC3)c2c1C | 20.77
OC(CNCCn1cccn1)c1cccc(Br)c1 (stereo unspecified) | -69.91
Cc1cnc(C(=O)N2CCCC(n3cncn3)C2)cn1 (stereo unspecified) | -43.79
Cc1nc(NCc2noc(C3CCCO3)n2)c2sccc2n1 (stereo unspecified) | 61.69
c1cn(Cc2nnc(C3CCN(C4CCOCC4)CC3)n2C2CC2)cn1 | 24.88
Cn1cc(CN2C[C@@H]3COC[C@]3(CNC(=O)c3ccsc3)C2)cn1 | 9.79
O=C(c1ccoc1)N1CCOCC2(CCN(Cc3cccs3)C2)C1 (stereo unspecified) | 3.11
Cn1nnc2c1C(COCC1CC1)CN(C(=O)C1=CCCC1)C2 (stereo unspecified) | 22.68
O=C1Nc2ccccc2CNC12CCN(CC1CCNC1)CC2 (stereo unspecified) | 21.69
Cc1c(C(=O)O)nnn1-c1cccc2cccnc12 | -58.01
Cc1nc2c(C(=O)N[C@H]3C[C@H]4CN(C)CCN4C3)cccc2[nH]1 | -51.5
O=C(Nc1cccnc1)[C@H]1C[C@H]2OCC[C@H]2N(Cc2ccc(F)cc2)C1 | 26.62
C1CCC(CN2Cc3nnn(CC4CC4)c3C(COCC3CC3)C2)C1 (stereo unspecified) | -6.19
c1ccc2c(c1)nc1n2[C@@H](CNCc2nccs2)COC1 | 24.64
O=C1CCc2cc(NC(=O)C3CCCN3c3nccs3)ccc2N1 (stereo unspecified) | -73.41
O=C1CN(C(=O)c2cc3c(F)cc(Br)cc3[nH]2)CCN1 | -10
O=C(Cc1ccc2c(c1)OCCO2)NC1CC1 | 23.31
CSc1ncccc1C(=O)NCCC(O)c1ccco1 (stereo unspecified) | 14.45
Cc1ccnn1CCCNC(=O)C1CCN(S(C)(=O)=O)CC1 | -11.34
O=C(NCCN1CCCCC1)c1ccoc1 | 6.12
Cc1ccccc1NC(=O)N1CCN(Cc2noc(C3CC3)n2)CC1 | 71.93

SMILES | INHIBITION [%]
O=C(CN1CCN(c2ccnc3c(F)ccc(F)c23)CC1)N1CCCC1 | 3.01
CC(C)(Oc1ccc2c(c1)CCCC2=O)C(=O)NCc1ccco1 | 15.88
O=C(Nc1ccccc1)c1nn(C2CCS(=O)(=O)C2)c2c1CCCC2 (stereo unspecified) | 73.37
CC(=O)NCCNC(=O)Nc1ccc(Br)cc1C(C)C | -34.04
CCN(Cc1ccncc1)C1CCCN(Cc2ccc(F)cc2Cl)C1 (stereo unspecified) | 32.26
CN(CC(F)(F)F)C(=O)CN1CCC(c2cc3ccccc3[nH]2)CC1 | -17.18
CN(Cc1ccco1)[C@@H]1CN(C(=O)c2ccnnc2)[C@@H]2CCCO[C@H]12 | 7.08
Cc1ccc(CN2CC[C@@H]3O[C@@H](C(=O)N4CCN(C)CC4)C[C@@H]32)cc1 | 41.55
COCCN(Cc1cccs1)C(=O)c1ccc(=O)n(C)c1 | 29.13
CNC(=O)c1cc2c(nc1NCC1CC1)CCN(CC1CC1)CC2 | 11.18
COc1ncc(NCc2cccc(C#N)c2)cc1C(N)=O | -7.69
Cc1nc(N2CCCC2)nc2c1CCN(C(=O)NC(C)C)CC2 | -4.2
Cc1nc(C)c(S(=O)(=O)NC(=O)c2sccc2C)s1 | 24.23
CNC(=O)CN1CCOCC2(CN(CCC(F)(F)F)CCO2)C1 (stereo unspecified) | 53.46
Cc1csc(C(Cc2ccsc2)NC(=O)CN(C)Cc2ccccn2)n1 (stereo unspecified) | 7.39
COCC(=O)N1CC[C@]2(O)CCN(Cc3cccnc3OC)C[C@@H]2C1 | 56.49
COc1cc(C(C)=O)ccc1OC12CCCN(CC1)C2 (stereo unspecified) | -18.6
CCOCC(O)CN1CCN(C(=O)c2cc(Cl)ccc2F)CC1 (stereo unspecified) | 15.08
NC(=O)CCC1CCCN(Cc2cnc(N3CCCCC3)nc2)C1 (stereo unspecified) | 44.23
COC[C@]1(O)CCN(Cc2cnc(N3CCOCC3)nc2)CC1(C)C | 52.31
Cc1nc(CN2CCN(C(=O)c3ccc(=O)n(C)c3)CC2)cs1 | -3.4
CCC(CO)N(Cc1ccccn1)C(=O)c1ccc(C)c(Cl)c1 (stereo unspecified) | 42.48

SMILES | INHIBITION [%]
Cc1ccc(CN2CC[C@@H](O)[C@@H]2Cc2ccccc2)o1 | 14.65
CCCN1C[C@H](NC(=O)c2cccs2)[C@@H](c2ccc(OC)cc2)C1 | 53.65
CN(C)C(=O)c1ccc(NCCNc2ccc3ccccc3n2)nc1 | -37.09
CS(=O)(=O)Cc1nc(CN2CCc3ccccc3CC2)cs1 | 41.05
Cc1noc(C)c1-c1cncc(C2CCCN2Cc2cc[nH]n2)n1 (stereo unspecified) | 46.98
CC(C)NC(=O)N1CCN(CC2CC2)CC2(CC(=O)N(C)C2)C1 (stereo unspecified) | 49.9
O=C(NCC1CCCCO1)c1ccc(-c2ccco2)[nH]c1=O (stereo unspecified) | 38.67
Cc1ccc(N2CCCC(NCC(=O)Nc3cc(C)no3)C2)nn1 (stereo unspecified) | 6.3
Cc1ccc(CC(=O)N2CC[C@@H]3CN(CCN(C)C)CCO[C@@H]3C2)cc1 | 50.96
O=C(Nc1ccc(Cl)cc1C(=O)NCCN1CCOCC1)c1ccco1 | 60.47
CCCN1CCC(C(=O)NCCN(CC)c2ccccc2C)CC1 | -5.9
O=C(c1cccc2cccnc12)N1CCCC(n2ccnc2)C1 (stereo unspecified) | 54.2
CC(CNC(=O)c1c[nH]nn1)Oc1cccc(Br)c1 (stereo unspecified) | -10.85
COc1ccccc1CC(=O)NS(=O)(=O)c1ccc(C(N)=O)cc1 | 1.5
CCCOc1cc(CNC(=O)Nc2ccc(C)cc2)ccn1 | 5.88
CCc1cccc(NS(=O)(=O)c2cc(C)c(C(=O)O)s2)c1 | 58.69
Cc1cnc(CN2CCCC(c3cc(C)[nH]n3)C2)cn1 (stereo unspecified) | 43
O=C(NCCn1ccnc1)N1CCN(Cc2cccs2)CC1 | -68.26
O=C(NCC1Cn2nnc(-c3ccsc3)c2CO1)c1ccc[nH]1 (stereo unspecified) | 34.16
CC(O)(CNC(=O)c1c(F)cccc1Cl)C1CC1 (stereo unspecified) | -21.74
Cc1ccc(S(=O)(=O)N2CCC(S(=O)(=O)c3nncn3C)CC2)cc1C | -19.3
Cn1cc(C(=O)Nc2cccc(F)c2)ccc1=O | -66.38

SMILES | INHIBITION [%]
CN1CCCN(C(=O)c2cccc(S(=O)(=O)NCC3(C)COC3)c2)CC1 | -35.07
NC(=O)CN1CCCN(C(=O)Cc2ccc(F)cc2)CC1 | 33.12
Cc1nc(C2CCCN2CC(=O)NCCOc2ccc(F)cc2)no1 (stereo unspecified) | 20.57
CCCc1nc(CNc2cccc(C(=O)N3CCCC(O)C3)c2)no1 (stereo unspecified) | 24.55
CO[C@H]1C(=O)N(C)C2(CCNCC2)[C@@H]1C(=O)Nc1ccccc1 | 36.1
CCN(CC(=O)NCCc1nc(C)no1)Cc1ccc(Cl)cc1 | -45.29
COCc1nc(C(=O)N2CCCC(n3ccnc3C(C)C)C2)cs1 (stereo unspecified) | 52.52
O=C(CC1CCCCC1)N1CCOCC1CO (stereo unspecified) | 18.81
O=C(NCc1ccccc1)C1CN(c2ccccn2)CCO1 (stereo unspecified) | 82.2
COc1ccccc1OC1(C(=O)O)CCN(c2ncnc(C)c2C)CC1 | 60.13
c1cncc(CN2CCn3cc(Cn4cccn4)nc3C2)c1 | 15.39
O=S(=O)(NCC1(c2cccs2)CCCC1)c1cccnc1 | 58.53
COc1ccc(F)cc1S(=O)(=O)N1CCC(Oc2ccc(Cl)cn2)CC1 | 54.73
COc1ccccc1C1Cn2ccnc2CN1Cc1c[nH]nc1C (stereo unspecified) | -67.25
COCCC(=O)N1CCC(C(=O)c2cc(C)cnc2N)CC1 | 41.56
CSCC[C@H](N)c1nnc(SCc2cc(C)ccc2C)o1 | 17.15
Cc1nc2c(cc1C(=O)O)CCN(CC1CC1)CC2 | -14.21
CS(=O)(=O)c1cccc(S(=O)(=O)NC(=O)CC2CCCCC2)c1 | -20.19
Cc1nc(CN(C)C(=O)c2cccc(CC3CCNCC3)c2)no1 | 24.36
CC(=O)c1ccc(Cl)c(Cl)c1OCC(=O)NC(C)C | 26.27
CC(C)Oc1cccc(C(=O)C2CCCN(C(=O)c3cncs3)C2)c1 (stereo unspecified) | 30.07
Cc1cc(-c2nn(C)c(Cl)c2CN2CCCCC(N)C2)no1 (stereo unspecified) | 51.81

SMILES | INHIBITION [%]
CC[C@@]1(O)CCN(C(=O)CN(C)Cc2ccc(F)cc2)C[C@H]1O | 25.06
CCn1cnnc1CNC(=O)c1cc(Cl)ccc1O | 2.1
COCCC1COC2(CCN(C(=O)C3CCC3)CC2)C1 (stereo unspecified) | -18.7
CC(OCC1CC1)C(=O)Nc1cccc(C(=O)Nc2ccncc2)c1 (stereo unspecified) | 10.72
CCOCC(=O)N1C[C@H]2CCC[C@@]2(COC)C1 | 42.4
CCC(CC)NC(=O)Cn1cc(-c2ccccc2)cn1 | -9.17
C[S+]([O-])CCNC(=O)Nc1cc(F)ccc1-n1cccn1 (stereo unspecified) | 58.14
CCc1ccc2c(c1)C(CCNC(=O)CCc1ccsc1)C(=O)N2 (stereo unspecified) | 57.16
CC(C)NC(=O)CC1[C@H]2CN(C(=O)Cc3ccccn3)C[C@@H]12 (stereo partly specified) | 33.39
CC(C)c1nnc(CN(C)C(c2ccccc2)c2ccc(F)cc2)o1 (stereo unspecified) | -7.07
O=C(c1ccc(-n2cccn2)cc1Cl)N1CCCC(O)(CO)C1 (stereo unspecified) | 21.36
COc1cccc(S(=O)(=O)N2CCCc3c(OC)nn(C)c3C2)c1 | 39.57
Cc1cc(S(=O)(=O)N2CC[C@@H](O)C2)c(Cl)cc1F | -54.78
N#Cc1cccc(NC(=O)C2CCCN2c2nccs2)c1 (stereo unspecified) | 6.77
CN(C)C(=O)[C@H]1C[C@H]2CN(CCc3ccccc3)C[C@@H]1O2 | 28.38
O=C(CSc1ccc2c(c1)OCCO2)NS(=O)(=O)c1cccnc1 | 16.95
N#CCCN(c1ccccc1)S(=O)(=O)CC1CCCCO1 (stereo unspecified) | 16.87
N#Cc1ccc(OC2CCN(C(=O)c3ccccc3Cl)CC2)nc1 | 54.47

Source: ChEMBL document CHEMBL4513216, “Probing the Open Global Health Chemical Diversity Library for Multistage-Active Starting Points for Next-Generation Antimalarials” (ACS Infect Dis, 2020)
